Among the data in PubChem BioAssay AID504847 (National Center for Advancing Translational Sciences (NCATS), 2011) are Potency and max response, negative = inhibition values, retold here.

Where “and” joins values, the source holds several entries; their conditions need not be identical. Identical values can stand only once. The whole screen tested about 400,000 compounds, of which about 3,700 (0.93%) were called active. About 3% were inconclusive and are not listed. The sample holds actives, similar compounds and a random draw of the others, so the mix is not that of the screen. Some structures have more than one record in an assay (separate samples or runs), and their calls can disagree. Unmarked numbers belong to inactive results. Calls follow the shape of the dose curve; as a rule, active = well fitted inhibition curve with a large enough effect; inconclusive = small, poorly fitted or top-dose-only effect, or another doubt; inactive = no such curve, though single readings can be large or run the other way.
% is scaled to controls: 0 for no effect and ±100 for the full control effect; potency is read from the fitted curve at half-maximal effect.

Chain of Vitamin D3 receptor (Homo sapiens) (P11473 whole entry, looked up): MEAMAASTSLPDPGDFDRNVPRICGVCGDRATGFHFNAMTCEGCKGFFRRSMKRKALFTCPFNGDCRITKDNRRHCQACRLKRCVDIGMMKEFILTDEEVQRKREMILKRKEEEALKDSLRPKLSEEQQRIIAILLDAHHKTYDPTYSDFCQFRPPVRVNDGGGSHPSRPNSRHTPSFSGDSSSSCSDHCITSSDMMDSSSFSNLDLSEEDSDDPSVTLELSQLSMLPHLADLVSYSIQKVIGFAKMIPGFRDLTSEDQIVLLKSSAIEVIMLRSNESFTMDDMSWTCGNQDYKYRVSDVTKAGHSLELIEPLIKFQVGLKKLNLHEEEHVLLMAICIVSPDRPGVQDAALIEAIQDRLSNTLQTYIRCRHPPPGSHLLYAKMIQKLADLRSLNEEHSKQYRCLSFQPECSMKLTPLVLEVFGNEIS

The target of the experiment is Vitamin D3 receptor (Homo sapiens) (UniProt P11473). In words: Inhibitors of the vitamin D receptor (VDR): qHTS. As to conditions: VDR-SRC2-3 peptide fluorescence polarization, 2 h; max response, negative = inhibition: active compounds read low. An excerpt:
The vitamin D receptor (VDR) is a ligand-activated transcription factor and is partially responsible for the regulation of the endocrine system. This includes the transcriptional regulation of genes involved in the production of the parathyroid hormone (PTH) and the regulation of the blood calcium level. High levels of PHT can cause hypercalcemia in the case of primary and tertiary hyperparathyroidism. The VDR-mediated gene regulation, activated by its ligand 1,25-dihydroxyvitamin D3 (1,25-(OH)2D3), is governed by the recruitment of coactivators. Our hypothesis is that small molecules, with the ability to inhibit the interaction between VDR and certain coactivators, are able to selectively modulate VDR-mediated transcription. Our long term objective is the application these VDR-coactivator inhibitors to study the role of VDR-coactivator binding for specific VDR regulated genes. Ultimately, these molecules can be developed into new treatments for hypercalcemic hyperparathyroidism. No small molecule or non-peptide inhibitors are known for the VDR-coactivator interaction.
In a collaboration between the University of Wisconsin, Milwaukee and the NIH Chemical Genomics Center (NCGC) a HTS-compatible enzymatic assay was developed. The assay uses fluorescence polarization as its read-out to measure the inhibition between VDR and coregulator peptide SRC2-3 exerted by small molecules. This assay was used to screen the NIH Molecular Libraries Small Molecule Repository (MLSMR).
NIH Chemical Genomics Center [NCGC]
NIH Molecular Libraries Probe Centers Network [MLPCN]
Assay Submitter (PI): Alexander Arnold, University of Wilwaukee
Both solutions are kept at 4 deg C and protected from light and dispensed using a Kalypsys dispenser. Then 23nl of compounds and controls are added with Kalypsys pintool. […] Plate is centrifuged at 1000 RPM for 15 seconds to remove any residual bubbles. The plate is then incubate at ambient room temperature for 2 hours.
As for `N#CC(C#N)=Cc1cc(O)c(O)c([N+](=O)[O-])c1`, the Potency was 44.7 µM (active).

Consider `CN[C@@H]1C[C@H]2O[C@@](C)([C@@H]1OC)n1c3ccccc3c3c4c(c5c6ccccc6n2c5c31)C(=O)NC4`, for which the max response, negative = inhibition was 1.57% and -1.64%.

On to `O=P1(Oc2ccccc2)CC(O)C(O)C(COCc2ccccc2)O1` (stereo not given), for which the max response, negative = inhibition is -0.629%.

Take `CCCCC/C=C\C/C=C\C/C=C\CCCCCCC(=O)NCCO`: the max response, negative = inhibition was -6.07% and 11.4% and 0.788%.

As to `Cc1cccc(Cn2cccc(C(=O)Nc3ccc4c(c3)OCCO4)c2=O)c1`, the max response, negative = inhibition was 10.5%.

With `Clc1ccc([C@@H]2C[C@H]3CC[C@@H]2N3)cn1`, the max response, negative = inhibition was 3.4%.

Take `CC(=O)NBr`: the max response, negative = inhibition is -2.36%.

With `CCOC(=O)c1ncn2c1[C@@H]1CCCN1C(=O)c1cc(OC)ccc1-2`, the max response, negative = inhibition was -6.26%.

For the molecule `CCC1(c2ccccc2)C(=O)NC(=O)N(C)C1=O` (stereo not given), the max response, negative = inhibition was 3.76%.

Take `CC(=O)c1c(O)c(C)c(O)c(Cc2c(O)c3c(c(C(=O)/C=C/c4ccccc4)c2O)OC(C)(C)C=C3)c1O`: the Potency is 14.1 µM (active) and 8.91 µM (active) and 39.8 µM (active).

Regarding `CCCCCCCCc1[se]c2ccccc2c1Br`, the max response, negative = inhibition was 0.449%.

`CC(=O)c1c(O)c(C)c(O)c(Cc2c(O)c3c(c(C(=O)/C=C\c4ccccc4)c2O)OC(C)(C)C=C3)c1O`: the Potency is 35.5 µM (active).

As for `c1csc(CN2CC3(CCNCC3)C2)n1`, the max response, negative = inhibition was 2.29%.

For the molecule `O=C(Nc1cccc(F)c1)N1CC[C@@]2(CCCN(C(=O)Oc3ccccc3)C2)C1`, the max response, negative = inhibition is 2.93%.

In the case of `CCCCCCCCCCCCN=C(N)N`, the max response, negative = inhibition was 6.41%.

Regarding `C[C@@H]1C[C@@H]2O[C@H]2/C=C\C=C\C(=O)Cc2c(Cl)c(O)cc(O)c2C(=O)O1`, the max response, negative = inhibition was -4.25%.

As to `O=c1[nH]c(O)c(C=Nc2cc(F)cc(F)c2)c(=O)[nH]1`, the max response, negative = inhibition was -6.29%.

Turning to `NC[C@H](O)c1ccc(O)cc1`, the max response, negative = inhibition was 6.55%.

Consider `C[C@@]12CC[C@H]3[C@@H](CC[C@]4(O)C[C@H](O)CC[C@@]34C=O)[C@]1(O)CC[C@@H]2C1=CC(=O)OC1`, for which the max response, negative = inhibition was 6.85%.

Regarding `CCCCC/C=C\C/C=C\C/C=C\C=C\[C@H](CCCC(=O)O)OO`, the max response, negative = inhibition was 7.28% and 4.32%.

`Cc1ncsc1CCCl`: the max response, negative = inhibition is -5.72% and -13.2% and 18.1%.

Take `CC(=O)OC1C2CCC3C1(CC(O)[C@@]1(O)[C@@H](CC(O)C1(C)C)[C@]3(C)O)C[C@@]2(C)O` (stereo not given in full): the max response, negative = inhibition is 0.185%.

Regarding `CCC(=O)c1ccc(OCC(=O)N2CCN(CC(=O)Nc3ccc(C)cc3)CC2)cc1`, the max response, negative = inhibition was 0.567%.

Turning to `CO[C@H]1[C@@H](O)[C@@H](C)O[C@H](O[C@H]2[C@H](Oc3cccc4c(O)c5c(=O)oc6ccc(C)c7c(=O)oc(c34)c5c67)O[C@H](C)[C@H](O)[C@@H]2O)[C@@H]1O`, the max response, negative = inhibition is 14.9%.

Regarding `Cc1ccnc(-n2c(C)cc(/C=C3\C(=O)NC(=S)N(C)C3=O)c2C)c1`, the Potency is 39.8 µM (active).

For the molecule `COc1ccc(CN2C(=O)NC(=O)/C(=C\c3ccc(OC)c(OC)c3OC)C2=O)cc1`, the Potency is 70.8 µM (active).

Consider `CCN1C[C@@]2(COC)CC[C@H](OC)[C@]34[C@@H]1[C@]1(OCO[C@@]15C[C@@H](OC)C1C[C@H]3[C@H]5[C@@H]1OC)[C@H](O)[C@@H]24`, for which the max response, negative = inhibition was 1.56%.

With `Nc1ccc(-c2ccc(N)c(N)c2)cc1N`, the max response, negative = inhibition is 7.8%.

For the molecule `COC(=O)c1ccc2[se]c(CC3CCCCC3)c(I)c2c1`, the max response, negative = inhibition was 3.86%.

For `O=C(O)CCn1cc(C=C2C(=O)NC(=S)NC2=O)c(-c2cccc(Br)c2)n1`, the Potency was 25.1 µM (active).

As to `Cc1cccc2c3c(ccc12)C1=C(C(=O)C3=O)C(C)CO1` (stereo not given), the Potency is 5.62 µM (active).

In the case of `COc1ccc2c3c1O[C@H]1C[C@@H](O)C=C[C@@]31CCN(C)C2`, the max response, negative = inhibition is 4.74% and -11.8%.

Turning to `Cc1cccc([C@H](C)c2cnc[nH]2)c1C`, the max response, negative = inhibition was 7.28%.

As to `C[C@H]1CC[C@@]2(NC1)O[C@@H]1C[C@H]3[C@@H]4CC=C5C[C@@H](O)CC[C@]5(C)[C@@H]4CC[C@]3(C)[C@@H]1[C@@H]2C`, the max response, negative = inhibition is -0.658%.

For `COc1ccc2c3c1OC1CC(O)C=C[C@@]31CCN(C)C2` (stereo not given in full), the max response, negative = inhibition is -3.65%.

`N[C@H](Cc1o[nH]c(=O)c1Cl)C(=O)O`: the max response, negative = inhibition was 3.74%.

In the case of `N#Cc1c(Cl)c(Cl)c(Cl)c(C#N)c1Cl`, the Potency was 0.794 µM (active).

With `Cc1nnc(NC(=O)c2cccn(Cc3cccc(F)c3)c2=O)s1`, the max response, negative = inhibition was 12.7%.

As for `C[C@]12O[C@H](C[C@@]1(O)C(=O)O)n1c3ccccc3c3c4c(c5c6ccccc6n2c5c31)CNC4=O`, the max response, negative = inhibition is 0.321%.

For the molecule `Cc1ccc2c(c1)=C/C(=C\c1c(O)[nH]c(=O)[nH]c1=O)C(=O)N=2`, the Potency was 89.1 µM (active).

On to `CCCCC/C=C\C/C=C\C/C=C\C/C=C\CCCCCC(=O)NCCO`, for which the Potency is 35.5 µM (active); the max response, negative = inhibition was 17.7% and -2.94% and 0.308%.

In the case of `CCC(C)C(=O)O[C@@H]1C[C@@]2(C)C(c3ccoc3)OC(=O)CC23OC2(C)O[C@@]14[C@@]1(C)C(CC(=O)OC)C5(C)CC1(O)C(O)(C5OC(=O)C1(C)OC1C)C(OC(C)=O)[C@@]34O2` (stereo not given in full), the max response, negative = inhibition was -0.0436%.

Turning to `NS(=O)(=O)c1ccc(CCNC(=O)c2ccc(Cl)c(S(=O)(=O)N3CCCCCC3)c2)cc1`, the max response, negative = inhibition is 6.51%.

Consider `CC(=O)OC1C2(CC3N4C(=O)C5(CO)SSC4(CC31O)C(=O)N5C)OC(C)C(C)(C)C2=O` (stereo not given), for which the Potency was 39.8 µM (active).
